Holding throughout (assay): NCI-60 one-dose screen, 48 h (100 = growth as untreated, 0 = no growth, -100 = all killed)
What all share (settings): 10 µM

In assay [1] the test system is NCI-H23 lung.
For assay [2], the system named is NCI-H226 lung.
The subject of assay [3] is NCI-H460 lung.
Assay [4] concerns HOP-92 NSCLC.
Assay [5] has as its system A549/ATCC NSCLC.
Assay [6] relates to 786-0 renal.
Assay [7] has as its system COLO 205 colon.
In assay [8] the test system is DU-145 prostate.
In assay [9] the test system is MALME-3M melanoma.
In assay [10] the test system is MDA-MB-231 breast.
For assay [11], the system named is RXF 393 renal.
Assay [12] relates to SF-268 CNS.
Assay [13] concerns SF-295 CNS.
Assay [14] concerns SF-539 CNS.
Assay [15] relates to UACC-257 melanoma.
In assay [16] the test system is M14 melanoma.
Assay [17] relates to NCI-H522 lung.
The subject of assay [18] is K-562 leukemia.

Molecules are shown by their SMILES. Compounds without any hit were thinned out: in the full panel of roughly 83,000, 20% have a hit.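 Note: values are percent growth. 100 is the growth of untreated cells, values between 100 and 0 indicate rising inhibition; between -100 and 0 indicates cell death.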 Unmarked numbers belong to inactive results. The source made the active and inactive calls. Rule for the calls: active = growth percent below 10; inactive = the rest.

For 15 molecules, growth results are on record in PubChem BioAssay (NCI).

For the molecule `CCCCC(CC)CN=C(N)NC(N)=NCCCCCCN=C(N)NC(N)=NCC(CC)CCCC` (centres undefined), the growth was -80% (active) in [1]; -63.1% (active) in assay [2]; -71.3% (active) in assay [3]; -53.9% (active) in [4]; -87.1% (active) in assay [5]; -31.2% (active) in [6]. Moreover, the growth in assay [7] is -79.8% (active); in assay [8], -98.1% (active); in [9] it was -73% (active); in [10], -84.6% (active); in assay [11] it was -43.5% (active); in [12], -82.8% (active). The growth in assay [13] was -84.8% (active); in assay [14], -76.9% (active); in [15] it was -47.1% (active); in assay [16] it was -65.1% (active).
`C[C@H]1[C@H](OC(=O)CCC(=O)O)O[C@@H]2O[C@]3(C)CC[C@H]4[C@H](C)CC[C@@H]1[C@@]24OO3`: the growth was 19.9% in assay [1]; 59.5% in assay [2]; 25.5% in assay [3]; 41.6% in assay [4]; 42% in [5]; 33.5% in [6]. Moreover, the growth was -5.69% (active) in [7]; 82.7% in [8]; 74.8% in assay [9]; 65.1% in assay [10]; 55.9% in [11]; 55.6% in assay [12]. Besides, the growth in assay [13] is 11.6%; in assay [14], 31.9%; in assay [15] it was 50.8%; in assay [16], 39.7%.
As to `COc1ccc([C@H]2[C@H](C(=O)Nc3cccnc3)c3ccccc3C(=O)N2c2ccccc2)cc1`, the growth in assay [1] is 90.5%; in [2], 95.9%; in assay [3], 91.4%; in assay [17], 82.4%; in assay [5], 87.8%; in assay [6] it was 91.2%. For the same molecule, the growth is 63.2% in assay [7]; 107% in assay [8]; 99.9% in assay [18]; 108% in [9]; 95.9% in assay [10]; 94.2% in [11]. In addition, the growth in assay [12] is 93.9%; in [13] it was 70.7%; in [14], 114%; in assay [16], 86.2%.
Regarding `CO[C@H]1CC(O[C@@H]2/C(C)=C/C[C@@H]3C[C@@H](C[C@]4(C=C[C@H](C)[C@@H](C5CCCCC5)O4)O3)OC(=O)[C@@H]3C=C(C)[C@@H](O)[C@H]4OC/C(=C\C=C\[C@@H]2C)[C@]43O)O[C@@H](C)C1O[C@H]1C[C@H](OC)[C@@H](O)[C@H](C)O1` (some centres undefined), the growth in assay [1] is -63.7% (active); in assay [2], -85.8% (active); in [3], -86.7% (active); in assay [4], -82.9% (active); in assay [5], -79.7% (active); in assay [6] it was -80.3% (active). The growth in [7] was -64.7% (active); in assay [8] it was -98.4% (active); in assay [9] it was -68.1% (active); in assay [10], -81.1% (active); in [11] it was -95.5% (active); in assay [12] it was -81.5% (active). In addition, the growth in [13] is -84.6% (active); in assay [14], -72.3% (active); in [15], -84% (active); in assay [16], -88% (active).
Regarding `c1cncc(-c2csc(-c3c[nH]c4ccccc34)n2)c1`, the growth in assay [1] was 84.4%; in assay [2] it was 84.1%; in [3] it was 97%; in assay [17] it was 73.5%; in assay [5] it was 78.8%; in assay [6], 103%. For the same molecule, the growth in [7] is 94.9%; in assay [8], 103%; in [18] it was 97.7%; in [9], 78.8%; in assay [10], 73.5%; in assay [11], 111%. The growth is 92.5% in assay [12], 92.6% in assay [13], 84.9% in [14] and 85.8% in [16].
In the case of `CCn1cc(CNc2ccc(C(=O)Nc3ccc4ccccc4c3)cc2)c(C)n1`, the growth in assay [1] was 52.9%; in assay [2], 51%; in assay [3] it was 62.9%; in assay [17], 74.7%; in [5], 63.4%; in assay [6] it was 75.3%. Moreover, the growth in assay [7] was 69.2%; in assay [8] it was 61.2%; in [18], 59.5%; in assay [9], 62.5%; in [10], 83.8%; in assay [11] it was 86%. Besides, the growth was 76.4% in [12], 64.2% in assay [13], 83.3% in assay [14] and 45.1% in assay [16].
On to `COc1cc2c3c(n([C@H]4CCOC4)c(=O)c2cc1OC)-c1cc2c(cc1C3=O)OCO2`, for which the growth was 17.4% in assay [1]; 20.8% in [2]; 3.66% (active) in assay [3]; 15.8% in assay [17]; 32.5% in assay [5]; 10.6% in [6]. The growth in assay [7] was 35.8%; in assay [8], 19.8%; in assay [18], 59.6%; in assay [9] it was 78%; in [10] it was 91.8%; in assay [11], 41.7%. Besides, the growth was 31.7% in assay [12], -5.69% (active) in assay [13], 1% (active) in assay [14] and 23% in assay [16].
As for `CC(=O)O[C@@]12CO[C@@H]1C[C@H](O)[C@@]1(C)C(=O)[C@H](O)C3=C(C)[C@@H](OC(=O)[C@H](O)[C@@H](NC(=O)OC(C)(C)C)c4ccccc4)C[C@@](O)([C@@H](OC(=O)c4ccccc4)C12)C3(C)C` (some centres undefined), the growth is 31.8% in [1]; 61.5% in assay [2]; 12.1% in [3]; 56.3% in assay [4]; 38.8% in [5]; 54% in assay [6]. Further, the growth was 0.921% (active) in [7]; -10.4% (active) in assay [8]; 76.5% in assay [9]; 45.5% in assay [10]; 23.7% in assay [11]; 51.8% in assay [12]. In addition, the growth in assay [13] is -23% (active); in assay [14] it was 23%; in assay [15] it was 74%; in [16], 36%.
Turning to `COc1ccc(Cc2cnc(N)nc2N)cc1OC`, the growth is 96.8% in assay [1]; 99.1% in assay [2]; 105% in assay [3]; 90.1% in assay [4]; 101% in [5]; 109% in [6]. Further, the growth is 108% in assay [7]; 114% in assay [8]; 113% in assay [9]; 95.3% in assay [10]; 105% in [11]; 106% in assay [12]. Moreover, the growth in [13] was 96.2%; in assay [14], 107%; in assay [15], 100%; in [16], 108%.
Consider `CCC1NC(=O)c2cc(S(N)(=O)=O)c(Cl)cc2N1` (centres undefined), for which the growth is 108% in assay [1]; 102% in assay [2]; 114% in assay [3]; 91.2% in assay [4]; 104% in assay [5]; 116% in assay [6]. Moreover, the growth in [7] was 109%; in [8], 124%; in assay [9], 118%; in assay [10], 109%; in [11] it was 115%; in [12] it was 115%. The growth in [13] is 93%; in [14] it was 115%; in assay [15] it was 104%; in assay [16], 110%.
On to `Nc1nc(Cl)nc2c1ncn2C1O[C@H](CO)[C@@H](O)[C@@H]1F` (some centres undefined), for which the growth in assay [1] is -9.12% (active); in [2], 2.75% (active); in [3] it was 3.27% (active); in [4], 38.4%; in assay [5] it was 23.4%; in [6], -34.1% (active). The growth in assay [7] is 37.6%; in assay [8], -3.84% (active); in [9], 60.9%; in assay [10] it was 70%; in [11], 42.2%; in [12] it was 9.03% (active). In addition, the growth was 14.2% in assay [13], 37.7% in [14], 22.7% in assay [15] and -48.4% (active) in assay [16].
For `C[C@@H](O)[C@H]1C(=O)N2C(C(=O)O)=C(SCCN=CN)C[C@H]12`, the growth in [1] is -1.59% (active); in [2], -34.7% (active); in [3], 1.59% (active); in assay [4], -8.43% (active); in assay [5] it was -14.9% (active); in assay [6], 8.8% (active). Also, the growth in assay [7] was -25.8% (active); in assay [8], -7.37% (active); in [9] it was -60.1% (active); in assay [10], 9.83% (active); in [11], 1.5% (active); in assay [12] it was -4.56% (active). Besides, the growth was -5.26% (active) in [13], 3.65% (active) in assay [14], -31% (active) in [15] and -44.7% (active) in assay [16].
Consider `C=C(NC(=O)C(=C)NC(=O)c1csc(C2=NC3c4csc(n4)C4NC(=O)c5csc(n5)C(C(C)(O)C(C)O)NC(=O)C5CSC(=N5)C(=CC)NC(=O)C(C(C)O)NC(=O)c5csc(n5)C3(CC2)NC(=O)C(C)NC(=O)C(=C)NC(=O)C(C)NC(=O)C(C(C)CC)NC2C=Cc3c(C(C)O)cc(nc3C2O)C(=O)OC4C)n1)C(N)=O` (centres undefined), for which the growth in assay [1] is 43.2%; in [2], -59.6% (active); in assay [3], 66.2%; in [4], 16.2%; in assay [5] it was 72.2%; in [6] it was 8.49% (active). The growth in [7] is -14.3% (active); in assay [8] it was 65.5%; in [9] it was 26.9%; in assay [10] it was 9.76% (active); in [11], -41.3% (active); in assay [12] it was 27.1%. Also, the growth is 1.63% (active) in [14], 26.4% in [15] and 2.27% (active) in assay [16].
Regarding `CCCCCOC(=O)Nc1nc(=O)n(C2O[C@H](C)[C@@H](O)[C@H]2O)cc1F` (some centres undefined), the growth in [1] was 95.3%; in assay [2] it was 97.7%; in assay [3] it was 102%; in assay [4] it was 92.4%; in assay [5], 98%; in assay [6] it was 106%. Moreover, the growth was 106% in assay [7]; 115% in assay [8]; 103% in [9]; 90.9% in assay [10]; 98.1% in assay [11]; 95.4% in assay [12]. For the same molecule, the growth is 98.1% in assay [13], 101% in [14], 96.2% in assay [15] and 108% in assay [16].
As for `Cc1cc(C(C#N)c2ccc(Cl)cc2)c(Cl)cc1NC(=O)c1cc(I)cc(I)c1O` (centres undefined), the growth is 10.4% in assay [1]; 45.4% in [2]; 24.1% in [3]; -12.1% (active) in [4]; 71.3% in assay [5]; 20.8% in assay [6]. The growth in assay [7] is 53.5%; in assay [8], 72.7%; in assay [9], 58.1%; in assay [10], 46.6%; in [11], 48.9%; in [12], 33.7%. Besides, the growth is -20.9% (active) in assay [13], 31.5% in [14], 71.3% in assay [15] and 32.3% in assay [16].
